“And” between values parts separate entries of the source, which are not always exact repeats. Equal values may be shown once. Out of some 360,000 compounds screened, about 2,900 (0.81%) were called active.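 The calls were made as follows: active = inhibition above the mean inhibition across every tested compound plus 3 SD (cut at about 22% in these data); inactive = the rest.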 Shown is part of a subset that was picked to be rich in actives. The source holds several records for some structures; these can differ, active in one and inactive in another.
These molecules were tested against Perilipin-5 (Homo sapiens) + 1-acylglycerol-3-phosphate O-acyltransferase ABHD5 (Homo sapiens) (UniProt Q00G26+Q8WTS1) (assay: ABHD5-PLIN5 interaction inhibitors, primary screen, cell lysate, split luciferase complementation, luminescence (AID 602281;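 also: 0% = DMSO only wells and the 100% control is not disclosed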)). Details: Split G. princeps luciferase complementation, 4 h, at 4 µM, stronger effect = higher value.
Sequence of Perilipin-5 (Homo sapiens) + 1-acylglycerol-3-phosphate O-acyltransferase ABHD5 (Homo sapiens) (Q00G26 whole entry, looked up): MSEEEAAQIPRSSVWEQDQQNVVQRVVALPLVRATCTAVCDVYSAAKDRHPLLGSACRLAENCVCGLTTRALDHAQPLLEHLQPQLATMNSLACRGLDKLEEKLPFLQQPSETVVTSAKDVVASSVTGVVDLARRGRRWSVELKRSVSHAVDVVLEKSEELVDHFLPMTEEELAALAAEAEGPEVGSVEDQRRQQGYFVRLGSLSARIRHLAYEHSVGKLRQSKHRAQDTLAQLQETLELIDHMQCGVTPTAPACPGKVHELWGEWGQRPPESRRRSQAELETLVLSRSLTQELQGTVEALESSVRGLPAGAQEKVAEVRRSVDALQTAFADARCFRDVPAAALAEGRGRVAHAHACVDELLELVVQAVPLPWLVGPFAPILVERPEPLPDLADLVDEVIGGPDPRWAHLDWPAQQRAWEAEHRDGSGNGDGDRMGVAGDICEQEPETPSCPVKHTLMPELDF
Sequence of Perilipin-5 (Homo sapiens) + 1-acylglycerol-3-phosphate O-acyltransferase ABHD5 (Homo sapiens) (Q8WTS1 whole entry, looked up): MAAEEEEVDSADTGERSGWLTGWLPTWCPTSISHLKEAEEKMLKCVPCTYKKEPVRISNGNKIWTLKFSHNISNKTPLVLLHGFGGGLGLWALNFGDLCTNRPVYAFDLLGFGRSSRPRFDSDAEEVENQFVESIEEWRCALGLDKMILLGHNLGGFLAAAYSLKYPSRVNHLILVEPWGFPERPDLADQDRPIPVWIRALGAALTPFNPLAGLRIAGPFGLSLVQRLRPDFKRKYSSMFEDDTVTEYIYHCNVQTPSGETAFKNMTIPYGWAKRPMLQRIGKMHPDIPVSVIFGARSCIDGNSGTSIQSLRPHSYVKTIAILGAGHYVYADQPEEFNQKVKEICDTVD

**Q.** Which inhibition does the source give for `O=C(Cn1ncc(N2CCCC2)c(Br)c1=O)c1ccc(Cl)cc1` here?
**A.** Its inhibition is 3.08% (inactive).

**Q.** `Cc1ccnc(NC(=O)c2ccc(Cl)c([N+](=O)[O-])c2)c1` was tested. Which inhibition did it give?
**A.** Its inhibition is 5.06% (inactive).

**Q.** How did the inhibition turn out when `CC1CC(C)CN(CC(=O)Nc2ccc(S(N)(=O)=O)cc2)C1` (stereo unspecified) was run?
**A.** The inhibition was -3.77% (inactive).

**Q.** With `Cc1ccnc(NC(=O)CCC(=O)N(CC(=O)NCCc2ccccc2)Cc2cccs2)c1` as the molecule, how does the inhibition read?
**A.** The inhibition was 1.17% (inactive).

**Q.** For `Cc1cc(SCC(=O)NCCN2C(=O)CSC2=O)nc2ccccc12`, which inhibition is on record?
**A.** Its inhibition is 1.93% (inactive).

**Q.** `COc1ccc(C(=O)/C=C/c2cccnc2)c(OC)c1` was tested. Which inhibition did it give?
**A.** The inhibition was 22.4% (active).

**Q.** For `COc1ccc(C(C(=O)Nc2c(C)cccc2C)N2CCN(c3ccc(C)cc3)CC2)cc1` (stereo unspecified), which inhibition is on record?
**A.** The inhibition was -0.48% (inactive).

**Q.** How did the inhibition turn out when `Fc1cccc(Cc2c(-c3ccc(Cl)cc3)nc3ccc(Cl)cn23)c1` was run?
**A.** Its inhibition is 11.5% (inactive).

**Q.** Which inhibition does the source give for `COCCNC(=O)c1ccc(Cn2c(SCC(=O)NCC3CCCO3)nc3ccc(Br)cc3c2=O)cc1` (stereo unspecified) here?
**A.** Its inhibition is -3.04% (inactive).

**Q.** For `O=C(NC1CCCCCCC1)c1cccs1`, which inhibition is on record?
**A.** The inhibition was -5.96% (inactive).

**Q.** Which inhibition does the source give for `COc1ccc(/C=C/C(=O)c2ccc(NS(=O)(=O)c3ccc(C)cc3)cc2)cc1O` here?
**A.** Its inhibition is 46% (active).

**Q.** For `CSCCC(C(=O)NC(C)(C)C)n1c(-c2ccccc2)nc2ccccc21` (stereo unspecified), which inhibition is on record?
**A.** The inhibition was -13.8% (inactive).

**Q.** For `Cc1ccc(CC(=O)N(C)CC(=O)N(CC(C)C)c2c(N)n(CC(C)C)c(=O)[nH]c2=O)cc1C`, which inhibition is on record?
**A.** The inhibition was -2.36% (inactive).

**Q.** Which inhibition does the source give for `Oc1c(CN2CCOCC2)ccc(CN2CCOCC2)c1O` here?
**A.** The inhibition was -0.13% (inactive).

**Q.** For `c1ccc(CCc2ccccn2)cc1`, which inhibition is on record?
**A.** The inhibition was -3.97% (inactive).

**Q.** How did the inhibition turn out when `C/C(=N\NS(=O)(=O)c1ccc(Cl)cc1)c1ccc(NC(=O)c2ccco2)cc1` was run?
**A.** Its inhibition is -4.17% (inactive).

**Q.** How did the inhibition turn out when `CCOc1cc(S(=O)(=O)NCc2ccc3c(c2)OCO3)ccc1F` was run?
**A.** The inhibition was -2.91% (inactive).

**Q.** How did the inhibition turn out when `CCn1c(CNC(=O)c2ccc(OC)c(OC)c2)nnc1SCC(=O)Nc1ccccc1` was run?
**A.** Its inhibition is -3.29% (inactive).

**Q.** For `Cc1c(CN2CCC(CO)(CCOc3ccccc3)CC2)[nH]c2ccc(Cl)cc12`, which inhibition is on record?
**A.** Its inhibition is 22.5% (active).

**Q.** With `Cc1cc(C)c(C)c(S(=O)(=O)Nc2ccc(O)cc2)c1C` as the molecule, how does the inhibition read?
**A.** The inhibition was 4.3% (inactive).

**Q.** Which inhibition does the source give for `Cn1sc(=O)c2cc(S(=O)(=O)NC3CC3)ccc21` here?
**A.** The inhibition was 43.1% (active).

**Q.** `COc1ccccc1C(=O)C(O)c1ccccc1OC` (stereo unspecified) was tested. Which inhibition did it give?
**A.** Its inhibition is 4.01% (inactive).

**Q.** How did the inhibition turn out when `O=[N+]([O-])c1ccc(N=NNc2ccc([N+](=O)[O-])cc2)cc1` was run?
**A.** Its inhibition is -4.36% (inactive).

**Q.** `C#CCOCCOCCOCCNc1nc(N2CCOCC2)nc(N2CCN(C(=O)[C@H](Cc3ccc(O)cc3)n3cc(CCO)nn3)CC2)n1` was tested. Which inhibition did it give?
**A.** Its inhibition is -5.39% (inactive).

**Q.** With `O=C(CNC(=O)C12CC3CC(CC(C3)C1)C2)OCC(=O)N1CCCCC1` as the molecule, how does the inhibition read?
**A.** Its inhibition is -6.36% (inactive).

**Q.** For `COc1ccc(CCNC(=O)Nc2ccc3c(c2)c(=O)n(C)n3C)cc1OC`, which inhibition is on record?
**A.** Its inhibition is 3.03% (inactive).

**Q.** For `CCOCCOC(=O)C1=C(C)N(C)C(=O)NC1c1ccccc1F` (stereo unspecified), which inhibition is on record?
**A.** Its inhibition is 2.63% (inactive).

**Q.** How did the inhibition turn out when `Cc1ccc(C(=O)NCC(=O)OCC(=O)Nc2cccc(S(=O)(=O)N3CCCC3)c2)cc1C` was run?
**A.** Its inhibition is -2.63% (inactive).

**Q.** Which inhibition does the source give for `CCS(=O)(=O)Nc1ccc(C(=O)NCCSc2ccccc2)cc1` here?
**A.** The inhibition was -5.43% (inactive).

**Q.** With `Cc1cc(C)cc(C(=O)NC(CC(N)=O)c2ccc(N3CCC(N4CCCCC4)CC3)c([N+](=O)[O-])c2)c1` (stereo unspecified) as the molecule, how does the inhibition read?
**A.** The inhibition was -0.26% (inactive).

**Q.** Which inhibition does the source give for `O=[N+]([O-])/C=C/c1ccc2c(ccn2Cc2ccccc2)c1` here?
**A.** The inhibition was 92% (active).

**Q.** How did the inhibition turn out when `COc1ccc(/C=C/C(=O)NC(=S)N2CCCC(C(N)=O)C2)cc1` (stereo unspecified) was run?
**A.** Its inhibition is -2.44% (inactive).

**Q.** With `CCc1nnc(NC(=O)c2ccco2)s1` as the molecule, how does the inhibition read?
**A.** The inhibition was 3.45% (inactive).

**Q.** `C=CCC[C@H](CCCCC)OC(=O)/C=C/[C@H](O)[C@@H](O)C[C@@H](O)CC=C` was tested. Which inhibition did it give?
**A.** Its inhibition is -7.52% (inactive).

**Q.** Which inhibition does the source give for `CCN(c1ccc2c(c1)OCO2)S(=O)(=O)c1cc(Br)cc2c1N(C(=O)C1CC1)CC2` here?
**A.** Its inhibition is -5.83% (inactive).

**Q.** How did the inhibition turn out when `O=C(COC(=O)c1ccc(F)c(S(=O)(=O)N2CCOCC2)c1)NCc1ccc2c(c1)OCO2` was run?
**A.** The inhibition was 2.94% (inactive).

**Q.** With `O=C(O)CCn1cc(/C=C/C(=O)c2ccc(Cl)cc2)c(-c2cccc(Br)c2)n1` as the molecule, how does the inhibition read?
**A.** Its inhibition is 22.9% (active).

**Q.** How did the inhibition turn out when `COc1ccc(C(C(=O)NCc2ccccc2)N(Cc2cccs2)C(=O)c2cnccn2)cc1` (stereo unspecified) was run?
**A.** The inhibition was -0.58% (inactive).

**Q.** For `CC1(Oc2cccc(F)c2)CCN(Cc2ccccc2OC(F)F)C1` (stereo unspecified), which inhibition is on record?
**A.** The inhibition was -9.44% (inactive).

**Q.** Which inhibition does the source give for `CCOC(=O)C(Cc1ccc(N)cc1)N1C(=O)c2ccccc2C1=O` (stereo unspecified) here?
**A.** Its inhibition is -1% (inactive).

**Q.** `CCc1ccc(NC(=O)CSc2nnc(-c3cnccn3)n2Cc2ccco2)cc1` was tested. Which inhibition did it give?
**A.** The inhibition was 23.2% (active).

**Q.** For `COc1cc(C(O)c2nc(-c3cccc(C(=O)O)c3)cs2)ccc1F` (stereo unspecified), which inhibition is on record?
**A.** The inhibition was 7.06% (inactive).

**Q.** With `CN1c2ccc(C=O)c3c(C=O)ccc(c23)N(C)C1(C)C` as the molecule, how does the inhibition read?
**A.** The inhibition was 7.33% (inactive).

**Q.** Which inhibition does the source give for `Cc1c(CCOC(=O)CC23CC4CC(CC(C)(C4)C2)C3)sc[n+]1Cc1ccc([N+](=O)[O-])cc1` here?
**A.** Its inhibition is 19% (inactive) and 24.3% (active).

**Q.** Which inhibition does the source give for `COc1ccc(NC(=O)ON=C2c3ccccc3-c3ccccc32)cc1` here?
**A.** Its inhibition is -4.58% (inactive).

**Q.** How did the inhibition turn out when `Cc1cc(C)cc(OCC(=O)NCc2cc(C)nc3ccccc23)c1` was run?
**A.** Its inhibition is 0.84% (inactive).

**Q.** With `CCC(CC)C(C(=O)NC1CCCC1)N1CCN(c2cc(C)nc3ccccc23)CC1` (stereo unspecified) as the molecule, how does the inhibition read?
**A.** The inhibition was 1.05% (inactive).

**Q.** For `COc1ccccc1-n1nnnc1S(=O)(=O)Cc1ccc(Cl)cc1`, which inhibition is on record?
**A.** The inhibition was 27.5% (active).

**Q.** For `Cc1cc(C)nc(NC(=O)/C=C/c2ccc(Cl)cc2)n1`, which inhibition is on record?
**A.** Its inhibition is 0.69% (inactive).

**Q.** `CC1CSc2nnc(CCc3ccccc3)n21` (stereo unspecified) was tested. Which inhibition did it give?
**A.** The inhibition was 0.6% (inactive).

**Q.** Which inhibition does the source give for `CCN(CC(=O)Nc1c(F)cccc1F)C(=O)c1ccc(S(=O)(=O)N2CCCCC2)cc1` here?
**A.** The inhibition was 0.66% (inactive).

**Q.** `CN1CCC(=O)N([C@H](CO)Cc2ccccc2)CC1` was tested. Which inhibition did it give?
**A.** Its inhibition is -5.42% (inactive).

**Q.** Which inhibition does the source give for `COc1ccc(CN2C(=O)C(CC(=O)NCCN3CCOCC3)CC(C(=O)N(C(C)C)C(C)C)=C2C)cc1` (stereo unspecified) here?
**A.** The inhibition was -11% (inactive).

**Q.** Which inhibition does the source give for `COc1ccc(NC(=O)CN(C)C(=O)/C=C/c2cn(Cc3ccccc3)nc2-c2cccnc2)cc1` here?
**A.** The inhibition was 0.58% (inactive).

**Q.** How did the inhibition turn out when `O=C(Cn1nc(CNc2ccc(Cl)cc2)[n+]2c1CCCCC2)c1ccc(Cl)cc1` was run?
**A.** The inhibition was 28.2% (active).

**Q.** For `CC(C(=O)c1ccc(-c2ccccc2)cc1)[n+]1cccc(Br)c1` (stereo unspecified), which inhibition is on record?
**A.** The inhibition was 0.81% (inactive).
